From PubChem
HSF1 activator: HSF-1 activators, primary screen, NIH3T3-HGL cells, MG132 stress, luminescence, single point; NIH3T3-HGL HSF-1 luciferase reporter, 8 h; 100% = twice DMSO control signal; AID 504408, 2011; activation, % at 9 µM; 1.7% of 300,000 active;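 active = mean replicate activation of at least 50% with a set share of replicates each reaching 50%; inconclusive = only one of those two conditions met; inactive = mean below 50% and too few replicates reaching it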
HIF act: HIF pathway transcriptional activators, primary screen, cell-based, U2OS HRE-luciferase, luminescence. U2OS HRE-luciferase reporter; normalized: DMSO 0%, desferrioxamine 100%. activation, % at 7.5 µM (by protocol). 0.32% of 300,000 active. AID 1910, 2009;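 active = mean activation of at least 10% of the iron chelator positive control signal, with at least half of replicates also reaching 10%; inconclusive = mean and replicate majority disagree about reaching 10%; inactive = mean and most replicates under 10%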
HSF1 inhib: HSF1 inhibitors in luciferase reporter cells, primary screen, cell-based, NIH3T3, luminescence; NIH3T3-HGL HSE-luciferase, MG132-induced, luminescence 8 h; active compounds read low; activity change, negative = inhibition, % at 7.5 µM (by protocol); 0.77% of 300,000 active;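 active = more than half of replicate wells show activity change below -50%, luminescence cut by over half; inconclusive = some wells, but at most half, below -50%; inactive = no replicate well below -50%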;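 note: luciferase reports HSF-1 transcriptional activity via heat shock element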
HSP90 inh: HSP90 inhibitors, primary screen, cell lysate, luminescence; Heat shock protein HSP 90 (rabbit reticulocyte lysate; luciferase refolding); Rabbit reticulocyte lysate, luciferase refolding luminescence, 3 h; inhibition, % at 5.6 µM; 0.91% of 290,000 active; AID 1789, 2009;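 active = inhibition above the screen-wide mean plus 3 SD, computed separately per campaign, cut at about 16% in these data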;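 note: inhibitors lower the luminescence because luciferase stays unfolded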
ARNT-TACC3 inh: disruptors of ARNT/TACC3 protein interaction, primary screen, biochemical, AlphaScreen, single concentration; Transforming acidic coiled-coil-containing protein 3 (Homo sapiens), Q9Y6A5; AlphaScreen His-ARNT PAS-B/GST-TACC3 binding, luminescence; TACC3 fragment carries E629A point mutation; inhibition, % at 9.99 µM; 0.66% of 390,000 active;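 active = mean inhibition of replicates at least 50% and at least half of replicates each reaching 50%; inconclusive = half or more replicates reach 50% but mean below 50%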
Numbers stand for hits; . = inactive; ? = inconclusive; / = no result given. The list is not random: actives were taken first. Their share in the collection is about 3.1%.

SMILES	HSF1 activator	HIF act	HSF1 inhib	HSP90 inh	ARNT-TACC3 inh
C[C@H]1CCCCO[C@H](CN(C)S(=O)(=O)c2ccc(F)cc2)[C@@H](C)CN([C@@H](C)CO)C(=O)c2cc(NS(=O)(=O)c3ccc(Cl)cc3)ccc2O1	/	/	/	/	.
COCCCNCCOc1ccc(C)cc1[N+](=O)[O-]	59	.	.	.	.
c1cc2c(cc1C1=NNC(=NC3CC3)SC1)OCCO2	.	.	.	76	.
O=C(O)CCCNC(=O)C(c1ccccc1)c1ccccc1	.	.	.	.	.
COc1ccc(NC(=O)c2cccs2)c([N+](=O)[O-])c1	.	.	.	.	.
O=C(C[C@@H]1CC[C@@H](NC(=O)CN2CCOCC2)[C@H](CO)O1)NCCc1ccncc1	/	/	/	/	.
COc1ccc(CCNC(=O)COC(=O)CCC(=O)c2cccs2)cc1OC	/	/	/	/	.
Cc1ccc(-c2cc(C(F)(F)F)c(C#N)c(SCC(=O)O)n2)cc1	58	.	.	.	.
O=S(=O)(NCc1ccccn1)c1ccc2ccccc2c1	72	.	.	.	/
Cc1cc(NC(=O)C(C)C)ncc1NC(=O)c1cccc(F)c1	.	.	.	.	.
O=C(NCCCN1CCC(Cc2ccccc2)CC1)C1CC(=O)N(C2CCCC2)C1 (configuration not stated)	.	.	-62	.	.
CO[C@@H]1CN(C)C(=O)c2cc(NS(C)(=O)=O)ccc2OC[C@@H](C)NC[C@H]1C	/	/	/	/	.
CCN1CCSc2ccc(C(=O)NCc3ccc(OC(C)C)cc3)cc21	77	.	.	.	.
COCc1cn(CC[C@@H]2CC[C@@H](NC(=O)c3ccc(F)cc3)[C@H](CO)O2)nn1	/	/	/	/	.
Cc1cc(N/C=C/C(=O)c2ccccc2)ccc1Br	.	.	.	.	.
COc1cccc(CNC(=O)Cn2c(=O)c3cccn3c3ccccc32)c1	.	.	-86	.	.
COC1=C(Nc2ccccc2)C(=O)c2ccccc2C1=O	.	.	.	.	46
CCN(CC)C(=O)c1sc2nc(-c3ccncc3)[nH]c(=O)c2c1C	.	.	.	.	/
Cc1ccc(C)n1NC(=O)c1ccccc1O	.	.	-85	.	.
O=c1oc(-c2ccccc2)cc(Cl)c1Cl	455	.	.	.	.
Cc1ccc2sc(NC(=O)CSc3nc(C)cc(C)c3C#N)nc2c1	.	.	.	.	.
C[C@H](CO)N1C[C@H](C)[C@H](CN(C)C(=O)Nc2ccccc2)Oc2ccc(NC(=O)Nc3ccccc3)cc2CC1=O	/	/	/	/	.
COc1cc(OC)c(OC)cc1CN(C)CCc1ccccn1	74	.	.	.	.
COc1cccc(/C=N/Nc2nc3ccccc3n3cnnc23)c1O	.	.	.	.	85
CCOC(=O)N1CCN(C2=C(NS(=O)(=O)c3ccc(NC(C)=O)cc3)C(=O)c3ccccc3C2=O)CC1	.	.	.	.	31
SMILES	HSF1 activator	HIF act	HSF1 inhib	HSP90 inh	ARNT-TACC3 inh
COc1ccc(/C=C/C(=O)NCCSCc2ccco2)cc1OC	.	57	.	.	.
C[C@@H]1CN([C@@H](C)CO)C(=O)c2cc(NC(=O)c3ccncc3)ccc2O[C@@H](C)CCCCO[C@H]1CN(C)C(=O)NC1CCCCC1	/	/	/	/	.
COc1ccc(-c2csc(NC(=O)CSc3nc(SC)ns3)n2)cc1	71	.	.	.	.
Fc1ccc(-c2nn(-c3ccccc3)cc2CNCc2ccccc2)cc1	.	.	.	.	.
CSc1cccc(NC(=O)c2sc3nc4n(c(=O)c3c2C)CCC4)c1	64	.	.	.	.
O=C(NCCc1ccccc1)C(=O)c1cn(CC(=O)N2CCCC2)c2ccccc12	52	.	.	.	.
CCCNC(=O)N(C)C[C@@H]1Oc2ncc(-c3ccccc3)cc2C(=O)N([C@@H](C)CO)C[C@@H]1C	/	/	/	/	.
Cc1cccc(NC(=O)COc2cccc3c2CCN(C)C3=O)c1C	.	9.8	.	.	.
Cc1ccc(C(=O)NCC(C)NC(=O)c2ccc(C)c([N+](=O)[O-])c2)cc1[N+](=O)[O-] (configuration not stated)	87.7	.	.	/	.
CCCCn1c(=O)[nH]c(=O)c2c1nc(CN1C(=O)c3ccccc3S1(=O)=O)n2CCC	.	.	.	.	.
COc1ccc(-n2ncc3c(N4CCC(C)CC4)ncnc32)cc1	.	.	.	29	.
C/C(CC(=O)Nc1ccc(Cl)cc1C(F)(F)F)=N\NC(=O)c1ccccn1	.	.	.	.	.
COCCn1c(N)c(N(Cc2ccccc2)C(=O)Cc2c(Cl)cccc2Cl)c(=O)[nH]c1=O	.	.	.	.	.
CC(C)(C)[C@@H]1C=C(C(=O)O)O[C@H](OCCCCO)C1	.	.	.	/	.
Cc1cccc(N=Nc2c(C)c(C#N)c(O)[nH]c2=O)c1	54.4	.	.	.	.
Cn1cc([N+](=O)[O-])c(C(=O)Nc2nc(-c3ccc(Cl)cc3)cs2)n1	140.5	.	.	.	/
COc1ccc(CCNc2nc(=S)[nH]c3cc(OC)c(OC)cc23)cc1OC	.	.	.	.	56
CCn1nc(NS(=O)(=O)c2ccc(NC(C)=O)cc2)c2cc3cccc(C)c3nc21	.	51	.	.	.
CC(=O)Oc1ccc(Cn2cnc3cc4ccccc4cc32)cc1	68	.	.	.	.
Clc1ccccc1-c1nc(-c2cccnc2)no1	.	.	.	.	.
CC(=O)N[C@H]1C=C[C@H](CC(=O)NCC2CCCCC2)O[C@@H]1CO	/	/	/	/	.
CSc1cccc(NC(=O)/C=C/c2ccc(Cl)cc2)c1	.	.	.	.	.
O=C(CCl)Nc1cn(-c2ccccc2)nc1-c1ccc(F)cc1	.	.	-84	.	.
[N-]=[N+]=NCc1ccccc1C[C@]1(C(=O)N2CCCCC2)COC(c2ccc(OCCCO)cc2)=N1	/	/	/	/	.
COc1ccccc1N1C(=O)S/C(=C\c2cc(C)n(C)c2C)C1=O	54	.	.	.	/
O=C1CSC(=S)N1/N=C/c1cc(Br)ccc1O	.	.	.	.	/
CC(C)CC#Cc1ccc2c(c1)O[C@@H](CN(C)C(=O)c1ccncc1)[C@@H](C)CN([C@@H](C)CO)S2(=O)=O	/	/	/	/	.
Cc1ccccc1S(=O)(=O)N1C[C@H](O)COC[C@H]2O[C@@H](CC(=O)N3CCN(C)CC3)CC[C@@H]21	/	/	/	/	.
Cc1c(C#N)c(O)[nH]c(=O)c1N=Nc1ccc(Br)cc1C(=O)O	.	.	.	.	.
